This is an account of results in PubChem BioAssay (NCI).

Assay [1] in a line: NCI Yeast Anticancer Drug Screen. Data for the rad50 strain (AID 155).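 Note: 0% = growth of vehicle-only cultures of the same strain.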 To be noted: S. cerevisiae rad50 strain growth inhibition, stronger effect = higher value. In outline: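 Genetically altered yeast (DNA repair pathway); compound treatment; growth inhibition vs vehicle ctrl.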
Assay [2] can be described thus: NCI Yeast Anticancer Drug Screen. Data for the mec2-1 strain (AID 157). The settings on record: S. cerevisiae mec2-1 strain, stronger effect = higher value. The method in brief: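 mec2-1 yeast strain, carrying an alteration in DNA damage repair or cell cycle control, was exposed to compounds; growth inhibition was measured relative to vehicle-treated controls.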
A short description of assay [3]: NCI Yeast Anticancer Drug Screen. Data for the sgs1 mgt1 strain (AID 161).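 Note: 0% = growth of cultures given vehicle only.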 To be noted: S. cerevisiae sgs1 mgt1 strain, stronger effect = higher value. The method in brief: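 This yeast growth screen uses a strain with defined DNA-repair lesions; compound-treated growth is compared with vehicle-treated growth.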
The nature of assay [4]: NCI Yeast Anticancer Drug Screen. Data for the cln2 rad14 strain (AID 165).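 Note: 0% = growth equal to vehicle treated cultures.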 The settings on record: S. cerevisiae cln2 rad14 strain, stronger effect = higher value. The method in brief:
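Yeast carrying cln2 and rad14 alterations (cell cycle control and DNA damage repair) were exposed to compounds. Growth inhibition was measured against vehicle-treated controls.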

Assay [5] can be described thus: NCI Yeast Anticancer Drug Screen. Data for the bub3 strain (AID 167). To be noted: S. cerevisiae bub3 mutant strain, stronger effect = higher value. The method in brief: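 Yeast carrying a defined mutation is treated with each compound, and growth is compared with that of vehicle-exposed cells to give inhibition.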
Assay [6] in a line: NCI Yeast Anticancer Drug Screen. Data for the mlh1 rad18 strain (AID 175). To be noted: S. cerevisiae mlh1 rad18 strain growth inhibition, stronger effect = higher value. In outline: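 Growth inhibition of the yeast strain was measured after compound exposure and expressed relative to vehicle-treated controls. The strain carries defined defects in DNA damage repair.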
Setting [7] is: at 5.0 µM (retest, dose inferred, filed as 0.5).
[8] abbreviates: at 50.0 µM (retest, dose inferred, filed as 5.0).

Molecules are shown by their SMILES. This is part of a sample that, as a whole, favours compounds with a hit. Of some 79,000 tested, about 15% had one in any assay. A number with no mark means an inactive call. Calls of active or inactive are those of the source. Cut-off read from the data, not from the text of the source: active = growth inhibition above about 70%; inactive = the rest.

`COc1ccc(-c2cc(=O)c3c(C)ccnc3[nH]2)cc1`: the growth inhibition in assay [1] (setting [7]) is 58%; in assay [1] (setting [8]), 58%; in assay [1] (at 50.0 µM), 87.2% (active); in assay [2] (setting [7]), 43%; in assay [2] (setting [8]), 43%; in assay [2] (at 50.0 µM), 83.2% (active). The growth inhibition in assay [3] (setting [7]) is 54%; in assay [3] (setting [8]) it was 54%; in assay [3] (at 50.0 µM), 82.5% (active); in assay [4] (setting [7]), 20%; in assay [4] (setting [8]), 20%; in assay [4] (at 50.0 µM), 65.8%. Also, the growth inhibition is 25% in assay [5] (setting [7]); 25% in assay [5] (setting [8]); 81.8% (active) in assay [5] (at 50.0 µM); 39% in assay [6] (setting [7]); 39% in assay [6] (setting [8]); 81.5% (active) in assay [6] (at 50.0 µM).
As to `Cc1ccc(S(=O)(=O)CC2(Br)Cc3ccccc3C2=O)cc1` (stereo not given), the growth inhibition in assay [1] (setting [7]) was 79% (active); in assay [1] (setting [8]) it was 99% (active); in assay [1] (at 50.0 µM) it was 97.3% (active); in assay [2] (setting [7]) it was 76% (active); in assay [2] (setting [8]), 99% (active); in assay [2] (at 50.0 µM), 98.8% (active). The growth inhibition was 86% (active) in assay [3] (setting [7]); 99% (active) in assay [3] (setting [8]); 99.1% (active) in assay [3] (at 50.0 µM); 24% in assay [4] (setting [7]); 99% (active) in assay [4] (setting [8]); 98.2% (active) in assay [4] (at 50.0 µM). In addition, the growth inhibition in assay [5] (setting [7]) is 85% (active); in assay [5] (setting [8]), 99% (active); in assay [5] (at 50.0 µM) it was 99% (active); in assay [6] (setting [7]), 75% (active); in assay [6] (setting [8]) it was 98% (active); in assay [6] (at 50.0 µM), 98.5% (active).
In the case of `O=c1oc(-c2cccc(C(Cl)Cl)c2)ns1`, the growth inhibition was 7% in assay [1] (setting [7]); 99% (active) in assay [1] (setting [8]); 98.2% (active) in assay [1] (at 50.0 µM); 5% in assay [2] (setting [7]); 100% (active) in assay [2] (setting [8]); 99.1% (active) in assay [2] (at 50.0 µM). In addition, the growth inhibition in assay [3] (setting [7]) is 12%; in assay [3] (setting [8]) it was 100% (active); in assay [3] (at 50.0 µM), 99.2% (active); in assay [4] (setting [7]) it was 2%; in assay [4] (setting [8]), 99% (active); in assay [4] (at 50.0 µM), 69%. Also, the growth inhibition in assay [5] (setting [7]) was 3%; in assay [5] (setting [8]) it was 99% (active); in assay [5] (at 50.0 µM) it was 97.7% (active); in assay [6] (setting [7]) it was 13%; in assay [6] (setting [8]) it was 99% (active); in assay [6] (at 50.0 µM), 99.1% (active).
With `C/C(CCC1CCc2ccccc2C1)=N\NC(N)=O` (stereo not given), the growth inhibition in assay [1] (setting [7]) was -11%; in assay [1] (setting [8]), -8%; in assay [1] (at 50.0 µM), 32.2%; in assay [2] (setting [7]), -4%; in assay [2] (setting [8]) it was 0%; in assay [2] (at 50.0 µM), 12.3%. The growth inhibition in assay [3] (setting [7]) is 1%; in assay [3] (setting [8]) it was 5%; in assay [3] (at 50.0 µM) it was 6.2%; in assay [4] (setting [7]), -42%; in assay [4] (setting [8]), -13%; in assay [4] (at 50.0 µM), -1.45%. The growth inhibition is 0% in assay [5] (setting [7]); -2% in assay [5] (setting [8]); 11.4% in assay [5] (at 50.0 µM); -8% in assay [6] (setting [7]); -10% in assay [6] (setting [8]); -6.5% in assay [6] (at 50.0 µM).
In the case of `Cc1c(-c2ccccc2)ccnc1/C=N/NC(=S)Nc1ccccc1`, the growth inhibition in assay [1] (setting [7]) was 1%; in assay [1] (setting [8]), 39%; in assay [1] (at 50.0 µM), 89.2% (active); in assay [2] (setting [7]) it was 1%; in assay [2] (setting [8]) it was 31%; in assay [2] (at 50.0 µM) it was 94% (active). The growth inhibition in assay [3] (setting [7]) is 4%; in assay [3] (setting [8]), 88% (active); in assay [3] (at 50.0 µM), 95.1% (active); in assay [4] (setting [7]), 1%; in assay [4] (setting [8]) it was 23%; in assay [4] (at 50.0 µM), 92.1% (active). Also, the growth inhibition in assay [5] (setting [7]) was -2%; in assay [5] (setting [8]), 49%; in assay [5] (at 50.0 µM), 95.7% (active); in assay [6] (setting [7]), -5%; in assay [6] (setting [8]), 59%; in assay [6] (at 50.0 µM) it was 93.8% (active).
For the molecule `CN1CCN(CC(C(=O)O)(c2ccccc2)c2ccccc2)CC1`, the growth inhibition in assay [1] (setting [7]) was -1%; in assay [1] (setting [8]), 2%; in assay [1] (at 50.0 µM) it was -1.85%; in assay [2] (setting [7]), 3%; in assay [2] (setting [8]), -5%; in assay [2] (at 50.0 µM), 5.05%. The growth inhibition in assay [3] (setting [7]) is -3%; in assay [3] (setting [8]), 0%; in assay [3] (at 50.0 µM) it was -16.6%; in assay [4] (setting [7]), 4%; in assay [4] (setting [8]), -1%; in assay [4] (at 50.0 µM) it was 14.2%. Further, the growth inhibition in assay [5] (setting [7]) was 0%; in assay [5] (setting [8]) it was -5%; in assay [5] (at 50.0 µM) it was 59.5%; in assay [6] (setting [7]), -1%; in assay [6] (setting [8]), -4%; in assay [6] (at 50.0 µM), -13.2%.
As to `O=C(Nc1ccccc1)c1ccc([N+](=O)[O-])o1`, the growth inhibition was 12% in assay [1] (setting [7]); 83% (active) in assay [1] (setting [8]); 96.3% (active) in assay [1] (at 50.0 µM); 3% in assay [2] (setting [7]); 73% (active) in assay [2] (setting [8]); 95.7% (active) in assay [2] (at 50.0 µM). The growth inhibition in assay [3] (setting [7]) was 9%; in assay [3] (setting [8]), 82% (active); in assay [3] (at 50.0 µM), 98.6% (active); in assay [4] (setting [7]) it was -2%; in assay [4] (setting [8]) it was 31%; in assay [4] (at 50.0 µM), 80.2% (active). In addition, the growth inhibition was 2% in assay [5] (setting [7]); 79% (active) in assay [5] (setting [8]); 91.4% (active) in assay [5] (at 50.0 µM); 24% in assay [6] (setting [7]); 91% (active) in assay [6] (setting [8]); 98.5% (active) in assay [6] (at 50.0 µM).
With `COc1ccccc1OCC(COC(=O)Nc1ccc(C)cc1)OC(=O)Nc1ccc(C)cc1` (stereo not given), the growth inhibition was 2% in assay [1] (setting [7]); 2% in assay [1] (setting [8]); 88.4% (active) in assay [1] (at 50.0 µM); -5% in assay [2] (setting [7]); -5% in assay [2] (setting [8]); 82.4% (active) in assay [2] (at 50.0 µM). Further, the growth inhibition in assay [3] (setting [7]) was -18%; in assay [3] (setting [8]) it was -18%; in assay [3] (at 50.0 µM), 85.2% (active); in assay [4] (setting [7]) it was -2%; in assay [4] (setting [8]), -2%; in assay [4] (at 50.0 µM), 78.6% (active). The growth inhibition was -1% in assay [5] (setting [7]); -1% in assay [5] (setting [8]); 85% (active) in assay [5] (at 50.0 µM); -1% in assay [6] (setting [7]); -1% in assay [6] (setting [8]); 78.7% (active) in assay [6] (at 50.0 µM).
As to `[Cl-].[La+3].[O-]/N=C(\c1ccccc1)c1ccccn1.[O-]/N=C(\c1ccccc1)c1ccccn1.[O-]/N=C(\c1ccccc1)c1ccccn1`, the growth inhibition was 42% in assay [1] (setting [7]); 63% in assay [1] (setting [8]); 63.3% in assay [1] (at 50.0 µM); 25% in assay [2] (setting [7]); 60% in assay [2] (setting [8]); 40.2% in assay [2] (at 50.0 µM). In addition, the growth inhibition in assay [3] (setting [7]) is 31%; in assay [3] (setting [8]), 68%; in assay [3] (at 50.0 µM) it was 43.2%; in assay [4] (setting [7]), 21%; in assay [4] (setting [8]), 34%; in assay [4] (at 50.0 µM) it was 43.5%. In addition, the growth inhibition is 42% in assay [5] (setting [7]); 90% (active) in assay [5] (setting [8]); 67.3% in assay [5] (at 50.0 µM); 43% in assay [6] (setting [7]); 68% in assay [6] (setting [8]); 59.2% in assay [6] (at 50.0 µM).
For `Cc1cc(Cl)cc2c1NC(=O)C2(O)C/C(=N/NC(=O)CC#N)c1cccc([N+](=O)[O-])c1` (stereo not given), the growth inhibition in assay [1] (setting [7]) is 4%; in assay [1] (setting [8]), 20%; in assay [1] (at 50.0 µM), 59.1%; in assay [2] (setting [7]), -13%; in assay [2] (setting [8]), 35%; in assay [2] (at 50.0 µM), 38.1%. Further, the growth inhibition in assay [3] (setting [7]) was -1%; in assay [3] (setting [8]) it was -4%; in assay [3] (at 50.0 µM) it was 62.2%; in assay [4] (setting [7]), -3%; in assay [4] (setting [8]) it was 1%; in assay [4] (at 50.0 µM), 9.4%. Moreover, the growth inhibition in assay [5] (setting [7]) was 1%; in assay [5] (setting [8]), 13%; in assay [5] (at 50.0 µM), 15.4%; in assay [6] (setting [7]), 1%; in assay [6] (setting [8]), -23%; in assay [6] (at 50.0 µM), 76.8% (active).
